Results filed as inconclusive are left out. Activity calls are given as the source filed them. The calls were made as follows: active = hit-call score of the fitted dose curve at least 0.9, where 1 is the maximum; inconclusive = response in the unintended direction; inactive = score below 0.9.

This assay in a line: ACEA_ER_AUC_viability: ACEA Biosciences xCELLigence Real-Time Cell Analysis on Estrogen Receptor Agonism for Viability (AID 2283782).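 Also: continuous compound exposure with impedance area under curve over 80 h; hit means loss of impedance signal meaning reduced cell growth or viability.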 An outline of the steps: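 T-47D human breast cells in phenol red-free RPMI1640 with 10% charcoal-stripped FBS were dosed with an 8-point 1:4 dilution series from 100 uM top final concentration, in duplicate. Impedance-based growth was followed for 80 h; AUC analysed versus DMSO.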
Take `CN(C)CCCN(C)CCCN(C)C`: the call was inactive. `COc1ccc(OC(F)(F)F)cc1CN[C@H]1CCCN[C@H]1c1ccccc1`: the concentration at half-maximal activity (AC50) (usually the concentration giving half of the maximal activity seen) is 14.9 µM (active). Consider `CC(C)c1cccc(C(C)C)c1`, for which the result was inactive. Turning to `CCCCCCC(C=O)=Cc1ccccc1`, the AC50 is 74.7 µM (active). Same read-out and setting: the value for `CO[C@@H]1COCC[C@@H]1N[C@@H]1CC[C@@](C(=O)N2CCc3ncc(C(F)(F)F)cc3C2)(C(C)C)C1` was 21.3 µM (active).

As for `CC(=O)OC1CC(C)OC(C)O1` (centres undefined), the result was inactive. With `O=C(N[C@@H](c1ccccc1)[C@@H]1CCCCN1)c1cccc(C(F)(F)F)c1Cl`, the concentration at half-maximal activity (AC50) is 15.3 µM (active). In the case of `O=NO`, the compound was classed as inactive. Still for that read-out and setting: the value for `Cc1cn([C@H]2C=C[C@@H](CO)O2)c(=O)[nH]c1=O` was “inactive”.

Source of the values: PubChem BioAssay (EPA / NIEHS).
